According to PubChem BioAssay AID777 (Sanford-Burnham Center for Chemical Genomics, 2007):
The campaign covered roughly 96,000 compounds. About 19,000 (20%) were called active.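 The calls were made as follows: active = blocking of liver enzyme CYP2C9 beyond about 50% at 5 µM (limit read from the data); inactive = the rest.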 These entries were drawn from the full list.

Biological target: Cytochrome P450 2C9 (Homo sapiens) (UniProt P11712)
Test: blockers of cytochrome P450 2C9 activity – biochemical, luminescence, ADME assay, primary screen (AID 777)
Settings: CYP2C9 Supersomes, luciferin-H conversion, at 5 µM, stronger effect = higher value

Sequence of Cytochrome P450 2C9 (Homo sapiens) (P11712 whole entry, looked up): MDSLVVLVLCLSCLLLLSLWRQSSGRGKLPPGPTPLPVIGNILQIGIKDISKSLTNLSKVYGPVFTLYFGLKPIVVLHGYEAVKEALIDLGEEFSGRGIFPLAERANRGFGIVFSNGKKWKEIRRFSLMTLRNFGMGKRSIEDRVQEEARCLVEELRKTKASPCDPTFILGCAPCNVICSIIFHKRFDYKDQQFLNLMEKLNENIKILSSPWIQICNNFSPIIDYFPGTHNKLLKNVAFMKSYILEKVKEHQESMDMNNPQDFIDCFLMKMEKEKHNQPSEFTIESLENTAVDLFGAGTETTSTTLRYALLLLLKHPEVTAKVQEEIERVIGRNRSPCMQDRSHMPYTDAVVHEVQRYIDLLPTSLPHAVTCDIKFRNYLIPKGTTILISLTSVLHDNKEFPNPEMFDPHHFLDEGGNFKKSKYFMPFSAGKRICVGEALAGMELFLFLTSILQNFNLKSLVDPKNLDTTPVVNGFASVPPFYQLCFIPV

inhibition, active:
COc1ccc(-c2n[nH]c(C)c2-c2ccc(OC)c(OC)c2)c(O)c1 98.8%
CN(CCc1ccccn1)S(=O)(=O)c1ccc2c3c(cccc13)C(=O)N2 70.5%
O=C(Nc1ccc(Cl)cc1)OCc1cc(-c2ccccc2)on1 64.4%
COc1ccc(/C=C(/NC(=O)c2ccc(C)cc2)c2nc3ccccc3[nH]2)cc1OC 69.5%
C[C@H](NC(=O)OC(C)(C)C)c1nnc(SCC(=O)Nc2ccc(Br)cc2)o1 50.7%
CC(C)c1cc(C(N)=O)c(NC(=O)c2cccc(COc3ccc(Br)cc3)c2)s1 56.1%
CC(=NCc1ccco1)c1c(C(F)(F)F)[nH]n(-c2nc3ccccc3s2)c1=O 64.2%
Cc1cc(=O)[nH]c(SCc2cc(Cl)ccc2OC(F)F)n1 76.4%
COC(=O)c1ccc(NC(=O)c2ccccc2NS(=O)(=O)c2ccccc2)cc1 96.1%
CCOC(=O)N1CCN(S(=O)(=O)c2cc(Br)cc3c2N(C(=O)C2CC2)CC3)CC1 50.2%
CN(C)c1ccc(/C=C2\NC(=S)N(Cc3ccccc3)C2=O)cc1 66.2%
COC(=O)c1cn(-c2ccccc2)nc1-c1cccnc1 51.7%
COc1ccc(OCC(=O)OCC(=O)Nc2ccc(S(=O)(=O)N3CCCCC3)cc2)cc1 63.1%
CCCNS(=O)(=O)c1ccc(CCC(=O)NCc2cccnc2)cc1 76.8%
COc1ccc(OC)c(-n2cc3c(=O)n(C)c(=O)n(C)c3c2)c1 78.8%
CCOC(=O)CCc1c(C)c2ccc(OCc3nn[nH]n3)c(C)c2oc1=O 86.3%
CC(=O)C1=C(O)C(=O)N(c2ccc(S(N)(=O)=O)cc2)C1c1ccccc1F (stereo unspecified) 62.8%
Cc1ccccc1NC(=O)C(C)c1ccc(-c2ccccc2)c(F)c1 (stereo unspecified) 67.2%
O=S(=O)(Nc1ccc(Oc2ncccn2)c(Cl)c1)c1ccc(F)cc1 99.7%

inhibition, inactive:
Cc1nn(CCOc2ccccc2)c(=O)n1-c1ccccc1F -10%
CC(O)CN(Cc1ccc(Cl)cc1)CC(C)O (stereo unspecified) -2.8%
Cc1nnc(SCC(=O)N2CCN(c3ccccc3)CC2)n1-c1ccccc1 1.8%
COc1ccc(C(=O)NC(=S)NNC(=O)CCc2ccccc2)cc1 33.8%
COc1ccc(S(=O)(=O)N2CCCC(C(=O)N3CCN(C)CC3)C2)cc1C (stereo unspecified) -24%
CCN(CC)CCN1C(=O)C(=O)/C(=C(/O)c2cnn(-c3ccccc3)c2C)C1c1cccs1 (stereo unspecified) -11.5%
Cc1ccc(S(=O)(=O)NCc2nc3ccccc3c(=O)n2N)cc1 -7.2%
Cc1oc(CC(C)C)c(CN2CCCC2)c1C(=O)O -18.2%
COc1cccc(NC(=O)Cc2ccc(C)cc2)c1 21.1%
Cc1cc(C)cc(N(CC(=O)Nc2c(C)n(C)n(-c3ccccc3)c2=O)S(C)(=O)=O)c1 16.3%
CC(C)(O)C#Cc1ccc(C(=O)N2CCC(C(N)=O)(N3CCCCC3)CC2)cc1 27.6%
CCOc1cc(C2C(C(=O)OC)=CN(C3CCCC3)C=C2C(=O)OC)cc(Br)c1O -9.6%
CCOc1ccc(NC(=O)CCS(=O)(=O)c2ccc3c(c2)CCCN3C(=O)CC)cc1 -0.4%
CCOCCCNC(=O)C(NC(=O)c1ccc(=O)[nH]c1)c1ccc(C)cc1 (stereo unspecified) 16.2%
CCCc1nnc(NC(=O)c2cccs2)s1 14.9%
O=c1c2ccccc2nc2n1C(CSc1ccc(Cl)cc1)CN2 (stereo unspecified) -1.6%
COc1cccc(Oc2ccc(N)cc2)c1 4.7%
CCCC(=O)Nc1nc2ccc(NC(=O)c3cccnc3)cc2s1 27.5%
COc1ccc(Cl)cc1NC(=O)CN(C)C(=O)CNC(=O)C12CC3CC(CC(C3)C1)C2 44.8%
CCOc1ccccc1NC(=O)C1CCN(S(=O)(=O)c2c(C)nn(C)c2C)CC1 -30.6%
N#CCCn1cnc2ccccc21 -0.8%
Cc1ccc(NC(=O)Cn2nc(C)c3ccccc3c2=O)c(C)c1 -59.3%
NC(=O)C1CCN(C2OC(=O)c3ccccc32)CC1 (stereo unspecified) -3.4%
COC(=O)c1ccc2c(=O)n(CC3CCCO3)c(=S)[nH]c2c1 (stereo unspecified) 6.5%
Cn1c(N)c(C(=O)COC(=O)C23CC4CC(CC(C4)C2)C3)c(=O)n(C)c1=O 29.6%
CCCCNc1nc2ccccc2nc1NS(=O)(=O)c1cccs1 32.1%
CC1(C)CC(=O)C=C(NCCN2CCNCC2)C1 -8.1%
O=C1NC(c2ccncc2)Nc2sc3c(c21)CCCC3 (stereo unspecified) 49.1%
N#Cc1ccc(C(c2nnnn2CCc2ccccc2)N2CCCCCC2)cc1 (stereo unspecified) 8.8%
CCOC(=O)C1=C(CSc2nccn2C)NC(=O)NC1c1ccc(OC)cc1 (stereo unspecified) 17.2%
Cc1sc(NC(=S)NC(=O)c2cccs2)nc1-c1ccc(CC(C)C)cc1 14.4%
COc1ccc(C(=O)Cn2nnc(-c3ccc(N4CCOCC4)cc3)n2)cc1OC -6%
CCOC(=O)N1CCC(NC(=O)CN2C(=O)COc3ccc(C(C)(C)C)cc32)CC1 10.3%
Cc1nc(NC(=O)C23CCC(C)(C(=O)O2)C3(C)C)sc1C (stereo unspecified) -3.9%
CCOC(=O)C1CCCN(C(=O)c2ccc(CS(=O)(=O)c3ccc(Br)cc3)o2)C1 (stereo unspecified) 49.8%
CCc1ccccc1NC(=O)/C(=C/c1ccccc1)c1ccccc1 16.4%
COc1cc(OC)cc(C(=O)NC2CCN(C(=O)N3c4ccccc4Sc4ccccc43)CC2)c1 41.4%
CCC(C)(C)NC(=O)C(c1cccn1C)N(Cc1ccc(C)cc1)C(=O)Cn1nnc2ccccc21 (stereo unspecified) 28.4%
CC(=O)c1c(N)n(C)c(=O)n(C)c1=O 21.6%
CCn1c(/C=C/c2ccc([N+](=O)[O-])o2)nc2ccccc2c1=O -18%
O=C(/C=C/Sc1ncn[nH]1)c1ccc(Cl)cc1 10.9%
O=C(Nc1ncc2c(n1)-c1ccccc1OC2)c1ccc(Cl)cc1 25.3%
CCOC(=O)C1(S(=O)(=O)c2ccccc2)CCN(Cc2ccccc2)CC1 8.3%
Cc1ccc(CNC(=O)C2CCCN(S(C)(=O)=O)C2)cc1 (stereo unspecified) -3.4%
CCC(=O)c1c[nH]c(C(=O)NCC2CCCO2)c1 (stereo unspecified) -7%
O=C(Nc1cc(N2CCOCC2)ncn1)NC1(C(F)(F)F)Oc2ccc(Cl)cc2O1 (stereo unspecified) 21.6%
CC(=O)Nc1ccc(S(=O)(=O)NCCc2ccccc2)cc1 49.5%
Cc1cc(NC(=O)c2cc(-c3cccs3)on2)nn1Cc1ccc(Cl)cc1 -17.2%
CCOC(=O)c1c(C(C#N)C#N)cc(C)nc1C 41.1%
O=S(=O)(c1ccc2ccccc2c1)N1CCN(S(=O)(=O)N2CCOCC2)CC1 -53.6%
CC(=O)c1sc(NC(=O)c2cccc3ccccc23)nc1C -22.6%
CCSc1nc(=S)n(CC)c(C)c1C(C)=O -26.9%
O=C1c2ccncc2C(=O)N1C1CCCCC1 12.5%
CCC1(C)N(O)C(C)(C)C(c2ccc(OC)cc2)=[N+]1[O-] (stereo unspecified) 0.3%
Cc1ccccc1NC(=O)c1ccccc1 0.6%
Cc1ccc(S(=O)(=O)N(C)CC(=O)NC2CCCC2)cc1 -30.3%
C=CCC(NCc1ccco1)c1ccc(OC)cc1 (stereo unspecified) -14.6%
Nc1c(-c2cccc(Cl)c2)cnn1-c1cccc([N+](=O)[O-])c1 4.4%
Cc1ccc(Cc2cnc(N)s2)o1 3%
Cc1ccc(NC(=O)CCNS(=O)(=O)c2ccc3c(c2)oc(=O)n3C)cc1C -21.7%
COc1ccccc1NC1=NC(c2ccc(Cl)cc2)N=C(N)N1 (stereo unspecified) -7.5%
Cc1ccc(OCC(O)CN2CCN(CC(O)COc3ccc(C)cc3Cl)CC2)c(Cl)c1 (stereo unspecified) -10.1%
Cc1ccccc1NC(=O)c1ccccc1NS(=O)(=O)c1cccc2cccnc12 45.1%
O=C(Nc1cccc2ccccc12)c1onc2c1CCCC2 -38.6%
COc1ccc(CNC(=O)CCn2cccc2)cc1 20.4%
CCOC(=O)c1c(NC(=S)Nc2ccccc2)sc2c1CCN(C)C2 24.5%
CCOc1cc(-c2noc(CCC(=O)N3CCOCC3)n2)ccc1OC -11.7%
Cc1nc(C)c(C(=O)Nc2cccc(C)c2C)o1 1.2%
COc1ccc(Cc2nnnn2CC(=O)O)cc1 -11.9%
O=S(=O)(N1CCOCC1)N1CCN(c2ccccc2F)CC1 17.2%
Cc1cccc(NC(=O)c2ccccc2NC(=O)C(C)(C)C)n1 11.7%
CN(C)c1ccc(-n2cccc2/C=C2/SC(=Nc3ccc(F)cc3)NC2=O)cc1 5.1%
CCCCCCOC(=O)NCC(O)c1ccccc1 (stereo unspecified) 23.8%
Cc1ccc(S(=O)(=O)N2CC(=O)Nc3ccccc32)cc1C -50.4%
COc1c(Cl)cc(C(=O)Nc2ccc(Cl)cn2)cc1Cl -12.2%
COc1cccc(-c2nnc(SCCOc3ccc4c(C)cc(=O)oc4c3)o2)c1 42.3%
Cc1ccc(NC(=O)C2CCCN(S(=O)(=O)c3c(C)noc3C)C2)c(C)c1 (stereo unspecified) 8.4%
COC(=O)C(C)C1Sc2ccccc2NC1=O (stereo unspecified) 2.8%
CN(C)/C=C(\C#N)C(=O)c1cccnc1Oc1cccc(F)c1 12.2%
CCn1nnc(NC(=O)c2c(OC)cccc2OC)n1 -11.4%
Cc1nc(N2CCOCC2)nc2c1CCCC2 -1.5%
CC(=O)c1ccc(-n2nnnc2SCC(=O)N2CCN(C(=O)c3ccco3)CC2)cc1 5.3%
